High-throughput results (PubChem BioAssay)
AmpC inh detg: AmpC beta-lactamase inhibition with detergent present; P00811; 370,000 tested, 0.041% active; AmpC hydrolysis of nitrocefin, absorbance 480 nm, 0.01% Triton; AID 485294; Potency, µM (highest dose often 114 µM), for the others: at the highest dose activity change, negative = inhibition, usual class: inhibitors;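 further: 0% = no-compound wells and -100% = no-enzyme wells; nearly all actives have a fitted effect of over 25% in size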
Target sequence (P00811 whole entry, looked up): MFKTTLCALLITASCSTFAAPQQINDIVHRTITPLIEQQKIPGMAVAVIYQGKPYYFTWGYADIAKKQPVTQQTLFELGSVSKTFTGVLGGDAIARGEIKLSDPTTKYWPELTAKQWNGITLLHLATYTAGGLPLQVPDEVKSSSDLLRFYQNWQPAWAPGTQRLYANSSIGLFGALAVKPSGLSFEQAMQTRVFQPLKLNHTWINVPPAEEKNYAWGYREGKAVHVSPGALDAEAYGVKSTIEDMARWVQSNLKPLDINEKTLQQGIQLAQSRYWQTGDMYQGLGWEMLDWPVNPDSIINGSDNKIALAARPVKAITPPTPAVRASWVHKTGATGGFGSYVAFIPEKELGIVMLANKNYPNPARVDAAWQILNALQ
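AmpC (5.3 nM in the dispensed reagent) in 20 mM phosphate pH 7.0 with 0.01% (detergent screen) or 0.0001% Triton X-100 was preincubated with compounds for 15 min at room temperature. Nitrocefin was then added from an 800 uM solution, and hydrolysis was followed at 480 nm.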
Pf growth 96h: P. falciparum growth inhibition at 96 hours | P. falciparum luciferase reporter growth, 96 h | Potency, µM (highest dose often 28.7 µM), for the others: at the highest dose activity change, negative = inhibition, hits mostly inhibitors | 320,000 tested, 6.9% active | AID 504834
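96 h incubation, 37 C, 5% CO2, of luciferase-reporter P. falciparum-infected RBCs (2% hematocrit, 0.05% parasitemia final) with test compounds; endpoint luminescence.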
AMA1 RON2 block: AMA1-RON2 (P. falciparum) interaction inhibition. 360,000 tested, 0.2% active. AlphaScreen AMA1-biotinylated RON2 peptide binding. AID 720542. Potency, µM (highest dose often 58.2 µM), for the others: top-dose activity change, negative = inhibition, hits mostly inhibitors;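 further: 0% = vehicle wells and -100% = peptide control; nearly all actives have a fitted effect of over 45% in size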
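AMA1 (3D7) with his tag at 25 nM final met compounds first, then biotinylated RON2 peptide at 25 nM; detection used donor plus acceptor beads, 10 µg/mL apiece, read by AlphaScreen after 30 min at room temperature.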
Pf growth 48h: inhibits P. falciparum growth in the first generation, 48 h; Potency, µM (highest dose often 28.7 µM), for inactives: top-dose activity change, negative = inhibition, hits mostly inhibitors; 310,000 tested, 5.9% active; P. falciparum luciferase growth in erythrocytes, 48 h; AID 504832
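Luminescence readout; reporter = integrated firefly luciferase in P. falciparum. RBC culture at 2% hematocrit, 0.1% parasitemia final, 37 C/5% CO2; decreased signal taken as growth inhibition.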
HCV inhibitor: blocks hepatitis C virus; Huh7.5.1 HCVcc-Cre infection, luciferase reporter, 44 h; Potency, µM (highest dose often 41.8 µM), inactives show at the highest dose activity change, negative = inhibition, actives largely listed as inhibitors; 340,000 tested, 3.4% active; AID 651820
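1,000 cells/well; 4 h culture; + compound; + HCVcc-Cre (~0.5 moi); 44 h; luciferase substrate, RT 15 min; read 15 sec.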
AmpC inh no detg: AmpC beta-lactamase inhibition without detergent; AmpC nitrocefin hydrolysis, absorbance 480 nm, 0.0001% Triton; Potency, µM (titrated, usually from 57.1 µM), without a hit: at the highest dose activity change, negative = inhibition, usual class: inhibitors; 330,000 tested, 0.52% active; AID 485341;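 further: plate controls were no compound for no effect and no enzyme for full effect; nearly all actives have a fitted effect of over 20% in size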
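20 mM phosphate pH 7.0 + 0.01% (detergent screen) or 0.0001% Triton X-100; 5.3 nM AmpC reagent; cpd preinc 15 min RT; nitrocefin (800 uM stock) to start; A480 q20 s × 4 min; Activity was normalised to no-enzyme and no-compound control wells.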
* = called active by the depositor; ? = inconclusive; · = not tested or not shown; [ ] = dose if it differs, or a comment. The list is not random: actives were taken first. Their share in the collection is about 11%. The call rests on the fitted dose curve; in most records, active means well fitted curve in the direction sought with a large enough effect; inconclusive means small, poorly fitted or top-dose-only effect, or another doubt; inactive means no such curve, though single readings can be large; an effect the other way counts as inactive or inconclusive. Unless noted, on the % scale 0 is the no-effect control and ±100 the full control effect; potency means the concentration at half of the fitted maximal effect.

SMILES | AmpC inh detg | Pf growth 96h | AMA1 RON2 block | Pf growth 48h | HCV inhibitor | AmpC inh no detg
C[C@@]12C(=O)Nc3cc(Cl)ccc3C(=O)N1[C@H]1c3cc(Br)ccc3OC[C@@H]1[C@@H]2c1ccccc1 | -10.7% | 9.28µM* | -3.7% | 9.28µM* | 10µM* | -31.2%
CCc1ccccc1N(CC(=O)N1CCCCCC1)S(C)(=O)=O | -6.4% | -42.7% | -0.8% | -11.2% | 25.7% | 2.2%
CCC(Sc1nc2nccnc2c(=O)n1Cc1ccc(F)cc1)C(=O)NC1CCCCC1 (stereo not drawn) | 9.2% | · | · | · | · | ·
CCOc1ccc(CCNC(=O)c2ccc3ccccc3n2)cc1OCC | 4.0% | ? | -0.9% | ? | 11.2µM* | 49.9%
CCCN(S(=O)(=O)c1ccc(OCC)cc1)S(=O)(=O)c1cccs1 | 2.0% | ? | 8.6% | 10.4µM* | ? | -5.4%
Cc1ccc2c(c1)-c1c(cnn1CC(=O)N(Cc1ccco1)C1CCCCC1)CO2 | -16.4% | 22.2% | -20.8% | ? | -21.7% | 50.1µM*
CNC(=S)N1N=C(c2ccc(C)cc2)CC1c1ccc(N(C)C)cc1 (stereo not drawn) | 0.0% | ? | 28.2µM* | ? | -23.7% | 22.4%
Cc1ccc(C2Nc3ccccc3C(=O)N2CCCN2CCOCC2)cc1 (stereo not drawn) | 6.4% | 3.7% | -3.7% | -9.8% | -0.6% | 28.3%
Cc1cccc(OCCCC(=O)Nc2ccc(S(=O)(=O)Nc3onc(C)c3C)cc2)c1C | 5.1% | -10.0% | -5.0% | -12.3% | 12.6% | -30.7%
Cc1cccc(-n2ccc(=O)c(C(=O)Nc3ccc(S(=O)(=O)N4CCOCC4)cc3)n2)c1 | -3.0% | 11.7µM* | -8.2% | -28.6% | 6.6% | 135.8%
CC(C)(C)OC(=O)N1CCC(c2c(C(=O)N3CCN(Cc4ccccc4)CC3)cnn2-c2cccc(Cl)c2)CC1 | 3.4% | · | · | · | · | ·
COc1ccc(C(C[N+](=O)[O-])c2c(C)cc3ccccn23)cc1 (stereo not drawn) | -13.8% | 11.7µM* | -8.8% | 10.4µM* | ? | -29.0%[11.4 µM]
Cc1ccc(S(=O)(=O)N2CCCCC2C(=O)NCc2ccco2)cc1 (stereo not drawn) | -8.5% | 5.22µM* | 14.9% | ? | -10.9% | -22.5%
Cc1csc2nc(COc3ccc(NC(=O)c4ccccc4F)cc3)cc(=O)n12 | 8.0% | · | · | · | · | ·
CC(C(=O)N(C)C1CCS(=O)(=O)C1)N1C(=O)/C(=C/c2ccc(F)cc2)SC1=S (stereo not drawn) | -3.4% | 11.7µM* | 11.5% | 13.1µM* | -23.1% | 135.1%
O=[N+]([O-])c1ccc(Cl)c(/C=N/N2CCN(Cc3ccccc3Cl)CC2)c1 | -17.1% | 40.7% | ? | -13.2% | -13.0% | -26.9%
O=C(Cc1ccc(F)cc1)Nc1cccc(-c2nc3cccnc3s2)c1 | 1.0% | · | · | · | · | ·
COc1cccc(CNC(=O)Cn2ncn3nc(-c4cccs4)cc3c2=O)c1 | -9.9% | · | · | · | · | ·
Cc1cccc(OCc2cc(=O)n3c4c(sc3n2)CCCC4)c1C | 5.5% | · | · | · | · | ·
Cc1nc2ccn(Cc3cccnc3)c(=O)c2cc1C(=O)Nc1ccc(F)cc1F | 21.7% | · | · | · | · | ·
CC(=O)c1c(C)[nH]c(C(=O)OCC(=O)N2CCN(S(=O)(=O)c3ccc(C)cc3C)CC2)c1C | ? | 8.28µM* | -2.9% | · | ? | 74.4%
Cc1ccccc1C(=O)N1CCC(C(=O)Nc2ccc(C)c(S(=O)(=O)N3CCCCC3)c2)CC1 | -14.5% | ? | -11.2% | 13.1µM* | 10µM* | 94.7%
O=S(=O)(c1ccc(Br)cc1)N1CCCC1c1nc2ccccc2s1 (stereo not drawn) | -9.6% | ? | 0.5% | 10.4µM* | ? | -30.7%
CC1=C(c2ccc(C)c(C)c2)S(=O)(=O)N=C1N1CCC(C(=O)Nc2cccc(F)c2)CC1 | -1.7% | · | · | · | · | ·
COc1cccc(Oc2ccc(N)cn2)c1 | -2.6% | 3.0% | 7.5% | 35.7% | ? | -16.0%
SMILES | AmpC inh detg | Pf growth 96h | AMA1 RON2 block | Pf growth 48h | HCV inhibitor | AmpC inh no detg
COc1ccccc1NC(=O)CSc1nc(O)cc(=O)n1-c1ccccc1OC | -10.1% | · | 24.5% | 3.29µM* | 15.4% | -9.0%
CCOC(=O)c1cc(CC)sc1NC(=O)Cc1ccsc1 | -8.2% | 3.29µM* | 25.5% | 21.6% | 5.62µM* | -14.8%
COc1ccc(NC(=S)N2CCN(c3ccccn3)CC2)cc1OC | -9.9% | 7.38µM* | 10.8% | -14.3% | -2.9% | 0.4%
CCN(C(=O)CSc1nc2ccccc2n1CC(=O)N(C)C1CCCCC1)c1ccccc1 | -4.4% | · | · | · | · | ·
CCOc1ccc2oc(=O)cc(CN3CCN(Cc4ccc(F)cc4)CC3)c2c1 | 3.0% | · | · | · | · | ·
FC(F)(F)c1cnc(-c2cnc(-c3ccccn3)nc2)c(Cl)c1 | 0.7% | 6.57µM* | 57.4% | 329.2% | -8.7% | -15.4%
Cc1ccc(N(C)S(=O)(=O)c2cc(-c3cnc(C4CC4)o3)ccc2C)cc1 | -1.7% | 7.0% | -5.1% | ? | 3.16µM* | -12.7%
Cc1c(C(=O)N2CCC(C)CC2)c(S(=O)(=O)Nc2ccc(OC(F)(F)F)cc2)c(C)n1C | 13.0% | · | · | · | · | ·
COC(=O)c1[nH]c2cc(OC)ccc2c1NC(=O)CCN1CCCCC1 | -2.9% | 25.4% | -5.9% | -6.2% | -7.1% | -33.0%
CCC(=O)Nc1nnc(S(=O)(=O)N(C)Cc2ccccc2)s1 | 20.7% | · | · | · | · | ·
COC(=O)Nc1ccc(S(=O)(=O)NCCCCCC(=O)O)cc1 | -3.5% | 2.94µM* | -6.6% | 6.6% | 6.8% | -5.1%
CC#CC#Cc1cccc(=O)o1 | 2.7% | 10.4µM* | -10.2% | 11.7µM* | ? | -6.7%
CC(=O)c1c(C)[nH]c(C(=O)CN2CCN(S(=O)(=O)c3ccccc3[N+](=O)[O-])CC2)c1C | -15.6% | 10.4µM* | 17.5% | ? | ? | -18.9%
O=C(CSc1nc(=O)n(CCCN2CCOCC2)c2c1CCCC2)Nc1ccc(Cl)cc1 | -14.3% | ? | 11.3% | 13.1µM* | ? | 263.8%
O=c1c2cc([N+](=O)[O-])ccc2nc(CN2CCN(c3ccccn3)CC2)n1-c1ccccc1F | -1.1% | 13.1µM* | 8.0% | 64.2% | -12.5% | -13.0%
CN(C)c1ccc(CNC(=O)C2CCN(C(=O)c3ccc(-n4ccc5ccccc54)s3)CC2)cc1 | -3.3% | · | · | · | · | ·
